# Experimental data published in PubChem BioAssay AID493169 (National Center for Advancing Translational Sciences (NCATS), 2011).
# Results filed as inconclusive are left out. Values without a mark were called inactive. Activity calls are given as the source filed them. Calls come from the whole dose curve; as a rule, active = well fitted inhibition curve with a large enough effect; inconclusive = small, poorly fitted or top-dose-only effect; inactive = flat fitted curve, though single readings scatter.
# Assay: CHOP2 Reporter Counterscreen Assay for Inhibitors of Ubiquitin-specific Protease USP2a;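 note: activated enterokinase alone at 50 pM in a cell-free format rather than USP2a or CHOP2; nearly all actives have a fitted effect of over 55% in size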
# Settings: purified enterokinase, fluorogenic substrate, 485/531 nm; series mostly up to 38.3 µM; activity change, negative = inhibition: at the top concentration
# In short: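 Fluorescence (485/531 nm) read 10 min after adding 25nM reporter substrate to 50 pM activated EK preincubated 30 min RT with compound; Tris pH 8.0/CaCl2/CHAPS buffer. Data normalized to buffer-alone inhibition; concentration-response curves fitted.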
# % is set by controls: 0 for no effect and ±100 for the full control effect; potency is the fitted concentration of half-maximal effect.
SMILES,"activity change, negative = inhibition [%]",Potency
O=C(/C=N/O)NCc1cccnc1,0.652,–
O=C(O)CC1(CC(=O)Nc2ccc3ccccc3c2)CCCCC1,2.49,–
COc1cc(C)c(S(=O)(=O)NCc2ccc3c(c2)OCO3)cc1C,5.07,–
O=C(Nc1nc(-c2ccco2)c(-c2ccco2)s1)c1ccc(F)cc1F,–,10 µM (active)
Nc1cc(=O)[nH]c(SCc2cccc(Cl)c2)n1,6.13,–
COC(=O)c1c(O)c2c([nH]c1=O)CCCC2,3.84,–
Cc1cc(-c2csc(NCc3ccccc3)n2)c(C)n1C,–,12.6 µM (active)
CCn1nc(C(=O)N[C@@H](CCSC)c2nc3ccccc3[nH]2)c2ccccc2c1=O,-2.42,–
CC[n+]1c(/C=C/N(C)c2ccccc2)n(-c2ccccc2)c2ccc(-c3nc4ccccc4s3)cc21,–,10 µM (active)
OCCN(Cc1ccccc1)c1ncnc2sccc12,2.84,–
CCCOc1ccc(N2C(=O)CC(NCCc3ccc(S(N)(=O)=O)cc3)C2=O)cc1 (stereo not given),0.525,–
O=C(NCC(c1cccnc1)N1CCN(c2ccc(F)cc2)CC1)OCc1ccccc1 (stereo not given),4.77,–
C#CCOCCOCCOCCNc1nc(N2CCN(C(=O)CCCCCCCCCCNC(=O)[C@@H](CCC(=O)O)n3cc(CCCCCN)nn3)CC2)nc(N2CCN(C(=O)CCCCCCCCCCNC(=O)[C@H]([C@@H](C)CC)n3cc(CCCCCN)nn3)CC2)n1,–,5.01 µM (active)
O=C(NCCCN1CCCC1=O)c1cccc(N2CCCC2=O)c1,2.06,–
CCC(C)(C(=O)NC1CCCCC1)N(C(=O)C1CCC(=O)N1)c1ccccc1 (stereo not given),-1.78,–
C=CCn1c(NCc2cc(C)ccc2O)nc2ccccc21,2.52,–
CCSc1nc(N2CCCCC2)c2c(c1C#N)CCCC2,0.66,–
O=C(COc1ccccc1)NCCSc1ccccc1,-0.789,–
COC(=O)c1[nH]c2cc(OC)ccc2c1N,1.82,–
Cc1onc(-c2ccccc2)c1C(=O)N1CCN(C)CC1,1.29,–

SMILES,"activity change, negative = inhibition [%]",Potency
CCNC1=C(Cl)C(=O)c2ccccc2C1=O,8.75,–
COc1ccc(/C=C\C(=O)O[C@@H]2C(O)C(O[C@@H]3OC(C)[C@H](O[C@@H]4OCC(O[C@H]5O[C@H](CO)[C@@H](O)C(O)C5O)C(O)C4O)C(O)C3O)[C@H](OC(=O)[C@]34CCC(C)(C)C[C@@H]3C3=CCC5[C@@]6(C)CC(O)C(O[C@@H]7OC(CO)C(O)[C@H](O)[C@H]7O)[C@@](C)(C(=O)O)C6CC[C@@]5(C)[C@]3(CO)CC4)O[C@H]2C)cc1 (stereo not given in full),-14.4,–
O=C1c2ccccc2C(=O)N1CCC1=CCCCC1,-0.258,–
Cc1cccc(N=C2NC(=O)/C(=C/C=C/c3ccco3)S2)c1,–,10 µM (active)
CC12CN3CC(C)(CN(C1)C3c1ccc(Cl)cc1Cl)C2O (stereo not given),2.93,–
CCOC(=O)COc1c(OC)cc(Cl)cc1C1Nc2ccccc2C(=O)N1c1ccccc1 (stereo not given),-2.56,–
O=C1COc2ccc(C(=O)COC(=O)/C=C/c3ccc(Br)o3)cc2N1,–,2.82 µM (active)
O=C(COc1ccccc1)N1CCN(C(=O)Cc2ccccc2)CC1,1.53,–
Nc1ccc2nc(-c3ccc(N)c(Cl)c3)[nH]c2c1,-5.04,–
Cc1ccc(-c2nc(N/N=C/c3ccncc3)c3ccccc3n2)cc1,-0.319,–
O=C(NC1CCCCC1)C(c1ccco1)N(Cc1ccco1)C(=O)c1ccco1 (stereo not given),-14.8,–
CCCCCCCCCCOC(=O)Cn1c(COc2ccc(C)cc2)[n+](C)c2ccccc21,–,5.62 µM (active)
COc1ccc(NC(=O)CSc2ncccc2C(=O)OC(C)C)cc1OC,1.72,–
CC(=O)c1c(N2CCCC2)[nH]c(-c2ccccc2)nc1=S,0.802,–
O=C(CSc1ccc2nnc(-c3cccc(F)c3)n2n1)N1CCCc2ccccc21,-4.68,–
CCOc1ccc(NC(=O)c2ccc(NC(=O)COC(=O)c3ccc(NC(=O)CC#N)cc3)cc2)cc1,–,2.82 µM (active)
COCCn1c(SCC(=O)Nc2cc(C)on2)nnc1-c1ccccc1,-0.447,–
C#CCOCCOCCOCCNc1nc(N2CCN(C(=O)CCCCCCCCCCNC(=O)[C@H]([C@@H](C)CC)n3cc(CCCCCN)nn3)CC2)nc(N2CCN(C(=O)CCCCCCCCCCNC(=O)[C@H]([C@@H](C)CC)n3cc(CCCCN=C(N)N)nn3)CC2)n1,–,2.24 µM (active)
Cc1ccc(/C(N)=N/OC(=O)Oc2ccccc2)cc1,-0.304,–
Cc1csc(NC(=O)CCn2c(=O)sc3ccccc32)n1,2.39,–
